Shown are actives, neighbours in structure and some others; about 2.3% of the full set was active somewhere.
Nrf2 block – inhibitors of Nrf2 signaling | A549 ARE-Fluc reporter, luciferase luminescence, 18-24 h | actives 2.1% (n = 360,000) | Potency, µM (series often up to 46 µM), without a hit: top-dose activity change, negative = inhibition, actives largely listed as inhibitors; further: potency means the concentration at half of the fitted maximal effect; on the % scale 0 is the no-effect control and ±100 the full control effect; nearly all actives have a fitted effect of over 60% in size
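Concentration-response testing used A549 ARE_Fluc cells at 5000 cells/well. Following an 18-24 h compound incubation, viability was read by fluorescence (Ex 405/Em 525) and luciferase output by luminescence.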
A549 viability – counter-screen for Nrf2 inhibitors: cytotoxicity in A549 cells; A549 ARE-Fluc cells, CellTiter-Fluor viability, 18-24 h; Potency, µM (series often up to 46 µM), without a hit: at the highest dose activity change, negative = cytotoxicity, usual class: inhibitors; actives 0.16% (n = 390,000); AID 504648; further: potency means the concentration at half of the fitted maximal effect; on the % scale 0 is the no-effect control and ±100 the full control effect
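A549 ARE-Fluc cells in 5% FBS OPTI-MEM, 5000 cells/well, rested 2 h then exposed to compounds in concentration-response for 18-24 h at 37 °C. Viability by CellTiter-Fluor fluorescence (Ex 405/Em 525) after 30 min; luciferase luminescence (BugLite, 15 min, RT) read afterwards.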
Apoferritin bind – binds horse apoferritin like a general anesthetic | P02791 | apoferritin/1-aminoanthracene competitive binding, fluorescence | Potency, µM (top dose mostly 77.5 µM), for inactives: at the top dose activity change, negative = displacement, actives largely listed as inhibitors | actives 0.074% (n = 350,000) | AID 485281; further: potency means the concentration at half of the fitted maximal effect; on the % scale 0 is the no-effect control and ±100 the full control effect; nearly all actives have a fitted effect of over 20% in size
Target sequence (P02791 2-175 limits assumed): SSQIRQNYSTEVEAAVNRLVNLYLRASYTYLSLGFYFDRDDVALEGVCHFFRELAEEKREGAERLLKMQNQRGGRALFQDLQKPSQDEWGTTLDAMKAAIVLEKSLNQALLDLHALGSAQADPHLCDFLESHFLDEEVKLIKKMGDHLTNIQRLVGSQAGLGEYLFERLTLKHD
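In PBS, apoferritin at 10 uM is loaded with 1-AMA from a 50% saturated solution. After 10 min of compound exposure at ambient temperature, reduced 535 nm fluorescence indicates probe displacement.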
Giardia kill – kills Giardia lamblia | Giardia lamblia trophozoite viability | activity change, % at 7.66 µM, hits read low | actives 0.15% (n = 340,000); in the data active means activity change below about -80%; inconclusive means between about -30% and that limit;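 further: parasites exposed to compound for two days anaerobically before the ATP read; on the % scale 0 is the no-effect control and ±100 the full control effect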
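Media and compound were dispensed first, then trophozoites at 100 cells/well; plates sat 48 hrs at 37 deg C without oxygen before ATP luminescence reagent was added and read after 15-30 min at room temperature.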
Nrf2 ARE act – Nrf2 pathway activation; AREc32 ARE-luciferase reporter (MCF7-derived line), luminescence, 24 h; Potency, µM (highest dose often 46.1 µM), for inactives: at the highest dose activation, most hits filed as activators; actives 0.31% (n = 410,000); further: potency means the concentration at half of the fitted maximal effect; % of control where 0% means no effect; nearly all actives have a fitted effect of over 65% in size
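Nrf2 activation is followed as ARE-luciferase induction in the AREc32 line after one day of compound treatment; luminescence is read with Steady-Glo.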
mIDH1 inhibitor – inhibitors of human mutant IDH1 R132H | AID 602179 | actives 0.093% (n = 390,000) | IDH1-R132H enzyme, NADPH consumption, diaphorase/resazurin fluorescence | Potency, µM (series often up to 76.6 µM), without a hit: at the top dose activity change, negative = inhibition, actives largely listed as inhibitors; further: potency means the concentration at half of the fitted maximal effect; on the % scale 0 is the no-effect control and ±100 the full control effect; nearly all actives have a fitted effect of over 65% in size
Target sequence (O75874 whole entry R132H, stated change not applied): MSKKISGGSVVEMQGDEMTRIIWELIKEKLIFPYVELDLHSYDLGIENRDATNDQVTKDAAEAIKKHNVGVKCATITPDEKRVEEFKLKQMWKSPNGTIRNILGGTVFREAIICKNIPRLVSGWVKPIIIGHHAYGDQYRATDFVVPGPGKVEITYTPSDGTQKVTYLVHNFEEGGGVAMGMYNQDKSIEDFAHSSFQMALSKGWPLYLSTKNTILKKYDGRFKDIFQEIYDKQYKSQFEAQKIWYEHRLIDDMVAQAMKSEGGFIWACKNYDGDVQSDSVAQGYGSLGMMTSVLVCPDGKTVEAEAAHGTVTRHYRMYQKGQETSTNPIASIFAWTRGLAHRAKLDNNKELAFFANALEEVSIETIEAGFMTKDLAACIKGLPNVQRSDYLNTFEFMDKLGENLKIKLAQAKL
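IDH1-R132H (0.5 ug/mL) preincubated 30 min with compound, then NADPH (0.016 mM) and alpha-KG (2 mM) added; 80 min at RT, pH 7.5. Remaining NADPH coupled via diaphorase/resazurin to fluorescence (540/590 nm); concentration-response curves normalized to no-enzyme control.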
Resorufin autofl – interferes with resorufin fluorescence in IDH1 counter-screen; shares compounds with mIDH1 inhibitor; Resorufin detection reagent fluorescence interference, cell-free; inhibition of signal, % at 51.2 µM; 750 tested, under 10 active; AID 623980;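 further: 0% = wells with normal resorufin and full inhibition = wells lacking resorufin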
IDH1 WT – wild-type IDH1 (human) inhibition counterscreen; shares compounds with mIDH1 inhibitor; WT IDH1 enzyme, NADPH diaphorase/resazurin fluorescence; Potency, µM (highest dose often 115 µM), for inactives: at the top dose activity change, negative = inhibition, actives largely listed as inhibitors; actives 9% (n = 750); AID 623995;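 further: potency means the concentration at half of the fitted maximal effect; 0% = full WT IDH1 enzyme control and full inhibition = no enzyme wells; nearly all actives have a fitted effect of over 55% in size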
Target sequence (O75874 whole entry, looked up): as the sequence (O75874 whole entry R132H, stated change not applied) above, with H132R counted along it
mIDH1 confirm – inhibits human mutant IDH1 enzyme in cherrypick confirmation. actives 83% (n = 750). Potency, µM (titrated, usually from 76.6 µM), for the others: at the top dose activity change, negative = inhibition, hits mostly inhibitors. IDH1 R132H enzyme, NADPH diaphorase/resazurin fluorescence. shares compounds with mIDH1 inhibitor. AID 624002; further: potency means the concentration at half of the fitted maximal effect; nearly all actives have a fitted effect of over 50% in size
An asterisk follows results filed as active; [ ] = remark or other dose. Unless noted, the call rests on the fitted dose curve; in most records, active means well fitted curve in the direction sought with a large enough effect; inconclusive means small, poorly fitted or top-dose-only effect, or another doubt; inactive means no such curve, though single readings can be large; an effect the other way counts as inactive or inconclusive.

Results for CC(C)c1nc(N2CCN(C(=O)c3ccccc3)CC2)c(C#N)c2c1COC(C)(C)C2 ?
Nrf2 block: inconclusive; A549 viability: -19.5%; Apoferritin bind: 4.0%; Giardia kill: -3.9; Nrf2 ARE act: 0.3%; mIDH1 inhibitor: inconclusive; Resorufin autofl: 2.3; IDH1 WT: -10.3%; mIDH1 confirm: 22.4µM*

How did CCOC(=O)c1ccccc1NC(=O)CCOc1ccccc1 do in these assays?
Nrf2 block: 14.8%; A549 viability: 14.6%; Apoferritin bind: 8.5%; Nrf2 ARE act: 1.4%; mIDH1 inhibitor: -13.2%

How did COc1cc(C=C2CN(C)C(=O)C2=O)ccc1O do in these assays?
Nrf2 ARE act: -0.9%; mIDH1 inhibitor: 2.4%

Results for CC1=C(C(=O)N2CCN(c3ccc(Cl)cc3)CC2)C2(CCC(C)CC2)OC1=O (stereo unspecified) ?
Nrf2 block: -23.3%; A549 viability: 10.7%; Apoferritin bind: 52.6%; Nrf2 ARE act: 1.7%

Results for CCOc1ccccc1OCCCC(=O)Nc1cc(S(=O)(=O)N2CCCCC2)ccc1C ?
Nrf2 ARE act: -0.5%; mIDH1 inhibitor: -1.8%

Results for CC(CCc1ccccc1)NC(=O)COC(=O)c1ccc(S(C)(=O)=O)c([N+](=O)[O-])c1 (stereo unspecified) ?
Nrf2 block: inconclusive; A549 viability: inconclusive; Apoferritin bind: -15.2%; Giardia kill: 0.9; Nrf2 ARE act: -2.6%; mIDH1 inhibitor: inconclusive; Resorufin autofl: -3.1; IDH1 WT: 1.8%; mIDH1 confirm: inconclusive

What do the screens show for `CO[C@H]1COC(=O)[C@@H](Cc2ccccc2)NC(=O)[C@@H](C)COC(=O)C/C=C\[C@@H]1C`?
Apoferritin bind: -0.4%[15.3 µM]

Results for COc1cccc(C2c3c(-c4ccccc4O)n[nH]c3C(=O)N2CCc2ccc(OC)c(OC)c2)c1 (stereo unspecified) ?
Nrf2 block: inconclusive; A549 viability: -16.3%; Apoferritin bind: -13.6%; Nrf2 ARE act: 0.6%; mIDH1 inhibitor: inconclusive; Resorufin autofl: -0.7; IDH1 WT: 9.9%; mIDH1 confirm: 25.1µM*

Results for Cc1ccc([C@@H]2C3COCC=C3C(C#N)=C(N)C2(C#N)C#N)o1 (stereo partly specified) ?
A549 viability: -0.6%; Apoferritin bind: -6.8%; Giardia kill: 0.6; Nrf2 ARE act: 3.1%; mIDH1 inhibitor: inconclusive; Resorufin autofl: 3.3; IDH1 WT: 3.7%; mIDH1 confirm: inconclusive

What do the screens show for `O=c1oc(-c2cccs2)nc2sc3c(c12)CCCC3`?
Nrf2 block: -11.7%; A549 viability: -8.8%; Apoferritin bind: -6.7%; Giardia kill: 10.7; Nrf2 ARE act: 7.6%; mIDH1 inhibitor: 4.5%

How did CC1=C(C(=O)N(C)C)CC(CC(=O)NCCCN(C)C)C(=O)N1CCCN1CCCC1=O (stereo unspecified) do in these assays?
Nrf2 ARE act: -0.8%

Results for CC(C)OC(=O)CSc1nc(N2CCOCC2)c2c(c1C#N)CC(C)(C)OC2 ?
Nrf2 block: -10.7%; A549 viability: 3.1%; Apoferritin bind: -7.5%; Giardia kill: 14.8; Nrf2 ARE act: -0.1%; mIDH1 inhibitor: inconclusive; Resorufin autofl: -6.5; IDH1 WT: 4.6%; mIDH1 confirm: 35.5µM*

How did CCOc1ccc(S(=O)(=O)N(CC(=O)Nc2ccc(OC)c(Cl)c2)c2ccccc2)cc1 do in these assays?
Nrf2 block: 15.8%; A549 viability: -0.5%; Apoferritin bind: 92.1%; Nrf2 ARE act: 0.1%; mIDH1 inhibitor: 4.6%

Results for CCOc1ccccc1N(C(=O)c1snc(C(N)=O)c1N)C(C(=O)NC1CCCC1)c1cccs1 (stereo unspecified) ?
Nrf2 block: -28.7%; A549 viability: -11.6%; Apoferritin bind: 1.1%; Giardia kill: 3.5; Nrf2 ARE act: 5.0%; mIDH1 inhibitor: inconclusive; Resorufin autofl: 4.0; IDH1 WT: 4.1%; mIDH1 confirm: inconclusive

What do the screens show for `CCCCNc1c(-c2cccc(-c3ccc(OC)cc3)c2)nc2ccc(C)cn12`?
Nrf2 block: inconclusive; A549 viability: inconclusive; Giardia kill: -4.5; Nrf2 ARE act: -3.3%; mIDH1 inhibitor: inconclusive; Resorufin autofl: -7.4; IDH1 WT: inconclusive; mIDH1 confirm: 6.31µM*

How did COc1ccc(-c2c3c(nc4sc5c(=O)[nH]c(C)nc5c24)CCC3)cc1 do in these assays?
A549 viability: 0.2%; Apoferritin bind: -0.6%; Giardia kill: -4.0; Nrf2 ARE act: -0.8%; mIDH1 inhibitor: 20.7µM*; Resorufin autofl: -5.9; IDH1 WT: -3.6%; mIDH1 confirm: 7.08µM*

What do the screens show for `Cc1[nH]c2ccccc2c1C(=O)COC(=O)C1CC(O)CN1S(=O)(=O)c1ccc(Cl)cc1` (stereo unspecified)?
Nrf2 block: -6.6%; A549 viability: -2.8%; Giardia kill: -27.0; Nrf2 ARE act: -0.3%; mIDH1 inhibitor: -3.3%

What do the screens show for `Cc1cc(NC(=O)CCCC(=O)N(c2ccccc2)C(C(=O)NC2CCCCC2)c2cccs2)no1` (stereo unspecified)?
Nrf2 block: 0.4%; A549 viability: 0.7%; Apoferritin bind: 6.6%; Giardia kill: -5.3; Nrf2 ARE act: -0.7%; mIDH1 inhibitor: inconclusive; Resorufin autofl: 1.4; IDH1 WT: 9.4%; mIDH1 confirm: 20µM*

Results for CCOc1ccc(CCNC(=O)C2CCN(C(=O)c3cc4sccc4n3CC)CC2)cc1OCC ?
Nrf2 block: inconclusive; A549 viability: -6.8%; Apoferritin bind: 125.1%; Nrf2 ARE act: 0.2%; mIDH1 inhibitor: -8.0%

Bioassay records as filed in PubChem.
